# Laboratory results published in PubChem BioAssay (NCI).
# Compounds without any hit were thinned out: in the full panel of roughly 83,000, 20% have a hit.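 Single-concentration screen, 48 h exposure, 96-well plates. Endpoint: percent growth. Below 10 = active.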 A number with no mark means an inactive call. Active and inactive are the calls of the source.
# Test system: SK-MEL-5 melanoma
# Experiment: NCI-60 one-dose screen, 48 h (100 = growth as untreated, 0 = no growth, -100 = all killed)
# Conditions: 10 µM unless noted
# Method: Growth inhibition of the SK-MEL-5 human tumor cell line is measured as a screen for anti-cancer activity. Cells are grown in 96 well plates and exposed to the test compound for 48 hours. Compounds are tested at a single concentration, which is 10^-5 M for most compounds. The reported endpoint is percent growth (GI% or GIPRCNT), where numbers from 0 - 100% represent growth inhibition, and numbers from -100% - 0 represent cell death. For example, a value of 40 represents 60% growth inhibition. A value of 0 means no net growth occurred over the course of the experiment. A value of -40 indicates 40% of cells at the beginning of the experiment died by the end of the experiment. A value of -100 means all cells are dead at the end of the experiment.
# NCI-60 Human Tumor Cell Lines Screen was performed using the standard one-dose NCI protocol, which is described in more detail at https://dtp.cancer.gov/discovery_development/nci-60/default.htm.
# Compounds with GIPRCNT values below 10 were considered active. Activity score was based on GIPRCNT using the following formula: […]
# Score is 0 for GIPRCNT values of 100 or above, 50 for GIPRCNT values of 0, and 100 for GIPRCNT values of -100.
row,SMILES,growth
1,ClCc1ccc(-c2ccc(Cn3cnc4c(Cl)nc(Cl)nc43)cc2)cc1,-67.7% (active)
2,ClCc1ccc(-c2ccc(Cn3cnc4nc(Cl)nc(Cl)c43)cc2)cc1,-85.1% (active)
3,O=C(c1ccccc1)C(c1ccccc1)N1CCOCC1 (stereo not given),102%
4,Ic1ccccc1-c1ccccc1,111%
5,CCCC(=O)OCC1OC(n2cnc3c(=S)nc[nH]c32)C(OC(=O)CCC)C1OC(=O)CCC (stereo not given),38.6%
6,C[C@@H](Oc1cc(C(=O)Nc2ccc(C(=O)N3CCN(C)CC3)cc2)nnc1N)c1c(Cl)ccc(F)c1Cl,36.8%
7,COc1cc2nccc(Oc3ccc(NC(=O)C4(C(=O)Nc5ccc(F)cc5)CC4)cc3)c2cc1OC,3.39% (active)
8,[2H]C1([2H])[C@H](C)O[C@H](C)C([2H])([2H])N1c1ccc(NC(=O)c2cccc(-c3ccc(OC(F)(F)F)cc3)c2C)cn1,53.9%
9,Cc1ccc(-n2nc(C(C)(C)C)cc2NC(=O)NCc2cc(F)ccc2Oc2ccc3c(cnn3CCO)c2)cc1,-19.5% (active)
10,CNC(=O)c1nn(C)c2c1C(C)(C)Cc1cnc(Nc3ccc(N4CCN(C)CC4)cc3)nc1-2,7.31% (active)
11,Cc1cnc(NC(=O)Nc2cc(Br)c(C)cc2OC[C@@H]2CNCCO2)cn1,-92.2% (active)
12,CCCCN1CCCC[C@@H]1C(=O)N[C@H](C(=O)N(C)[C@H](CCc1nc(C(=O)N[C@@H](Cc2ccccc2)C[C@H](C)C(=O)OC)cs1)C(C)C)C(C)C,53.5%
13,O=C(Nc1ccc(Nc2ncnc3sc4c(c23)CCOC4)cc1)Nc1ccc(Cl)c(C(F)(F)F)c1,98.1%
14,O=C1C=CC2(NN=C(c3ccccc3)N2c2cccc(Cl)c2)c2cccc(O)c21 (stereo not given),-54.6% (active)
15,COc1ccc2c(CCCC(c3ccccc3)c3ccccc3)c3[n+](cc2c1OC)CCc1cc2c(cc1-3)OCO2,-100% (active)
16,O=c1[nH]c(N2CCOCC2)nc2scc(-c3ccccc3)c12,98.7%
17,O=C1NC(=O)C(c2cnc3ccccn23)=C1c1cn2c3c(cc(F)cc13)CN(C(=O)N1CCCCC1)CC2,32.8%
18,COc1ccc2c(CCC(c3ccccc3)c3ccccc3)c3[n+](cc2c1OC)CCc1cc2c(cc1-3)OCO2,-99.6% (active)
19,C/C(=C(/c1ccc(Cl)cc1)c1ccc(OCCN2CCCCC2)cc1)c1ccccc1,62%
20,Oc1ccc(/C=N/Nc2nnc(N/N=C/c3ccc(O)cc3O)c3ccccc23)c(O)c1,-17.7% (active)

row,SMILES,growth
1,OCCNC(=S)Nc1ccc(-c2nc(N3C[C@H]4CC[C@@H](C3)O4)c3cccn3n2)cc1,-34.8% (active)
2,O=C1CC(c2cccc(F)c2)c2c(n[nH]c2-c2ccc(Cl)cc2)N1 (stereo not given),87.1%
3,S=C(NCc1ccc2c(c1)OCO2)N1CCN(c2ncnc3c2oc2ccccc23)CC1,-46% (active)
4,Cc1cc(N(CCNc2ccnc3cc(Cl)ccc23)Cc2ccc3c(c2)OCO3)nc(N2CCCC2)n1,-96.9% (active)
5,CC(=O)c1c(C)c2cnc(Nc3ccc(N4CCNCC4)cn3)nc2n(C2CCCC2)c1=O,41.1%
6,C=CC(=O)N1CCC[C@H](n2c(=O)n(-c3ccc(Oc4ccccc4)cc3)c3c(N)ncnc32)C1,94.1%
7,COc1cc(Nc2ncc(F)c(Nc3ccc4c(n3)N(COP(=O)(O)O)C(=O)C(C)(C)O4)n2)cc(OC)c1OC,43.8%
8,CC(=O)OC(C(=O)c1ccccc1)c1ccccc1 (stereo not given),102%
9,Cn1c(Nc2ccc(C(F)(F)F)cc2)nc2cc(Oc3ccnc(-c4ncc(C(F)(F)F)[nH]4)c3)ccc21,39%
10,Cc1ccc(F)c(NC(=O)Nc2ccc(-c3cccc4[nH]nc(N)c34)cc2)c1,34.6%
11,O=C(Nc1cnn2ccc(N3CCC[C@@H]3c3cc(F)ccc3F)nc12)N1CC[C@H](O)C1,97.8%
12,O=C(O)c1ccc(Nc2ncc3c(n2)-c2ccc(Cl)cc2C(c2c(F)cccc2F)=NC3)cc1,60.6%
13,O=C1OCC2=C1C(c1cccc(F)c1)c1cc3c(cc1N2CCO)OCCO3 (stereo not given),8.33% (active)
14,O=C1CC(c2ccc(Cl)cc2)c2ncn(-c3cccc(Cl)c3)c2N1 (stereo not given),34.1%
15,CCc1nc2cc(F)c(/C=C/C(=O)NO)cc2c(=O)n1CCc1ccccc1,4.25% (active)
16,CC(=O)O[C@]1(C)C[C@H](O)[C@]2(O)C=CO[C@H](O[C@@H]3O[C@H](CO)[C@@H](O)[C@H](O)[C@H]3O)[C@@H]21,103%
17,COc1cc2ncnc(Nc3ccc(F)c(Cl)c3)c2cc1NC(=O)/C=C/CN1CCCCC1,-99.8% (active)
18,Cc1cc(Nc2nc(N[C@@H](C)c3ncc(F)cn3)ncc2Cl)n[nH]1,95.9%
19,CCNC(=O)C#Cc1ccc2c(C(=Nc3ccc(CN(C)C)cc3)c3ccccc3)c(O)[nH]c2c1,17%
20,CCN(CCN(C)C)C(=O)CNCc1cc(C(N)=O)ccn1,95.4%
